Shown is part of a subset that was picked to be rich in hits.
PI5P4Ka inh = blocks human PI5P4K alpha kinase activity; PI5P4Kalpha enzyme, ADP-Glo luminescence, 60 min; active compounds read low; max response, %; P48426; actives 1.2% (n = 330,000); AID 652105; active = max response of -50% or lower; inconclusive = between -30% and -50%; inactive = -30% or higher; also: value at the top dose of about 77 µM
Target sequence (P48426 whole entry, looked up): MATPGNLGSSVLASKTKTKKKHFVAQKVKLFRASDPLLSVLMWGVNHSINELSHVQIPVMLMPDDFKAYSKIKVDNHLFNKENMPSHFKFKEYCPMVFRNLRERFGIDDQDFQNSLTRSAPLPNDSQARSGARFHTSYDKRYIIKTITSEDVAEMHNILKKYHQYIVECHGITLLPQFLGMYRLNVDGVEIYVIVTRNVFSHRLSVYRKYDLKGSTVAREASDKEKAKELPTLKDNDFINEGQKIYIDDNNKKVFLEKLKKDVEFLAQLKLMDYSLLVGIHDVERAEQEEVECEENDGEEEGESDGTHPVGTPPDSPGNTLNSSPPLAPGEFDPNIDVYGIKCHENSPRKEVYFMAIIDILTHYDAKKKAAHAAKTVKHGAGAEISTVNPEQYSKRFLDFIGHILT
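qHTS, 1536-well: enzyme/substrate mix, compound by pin tool, 5 microM ATP final; RT 60 min; ADP-Glo reagents 1 (45 min) then 2 (30 min); luminescence.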
PI4K2A inh = inhibitors of human PI4K2A | activity change, negative = inhibition, % at 76.9 µM | actives 0.13% (n = 420,000) | purified PI4K2A, ADP-Glo luminescence, 1 h; active compounds read low | Q9BTU6; in the data active = activity change below about -50%; inconclusive = mostly about -30% to -49%
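In this quantitative HTS, ADP production by PI4K2A was quantified luminescently after 1 h at ambient temperature; 100 microM adenosine served as plate-quality control.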
Tb PFK inh-1 = inhibitors of T. brucei phosphofructokinase; Potency, µM (titrated, usually from 57.5 µM), usual class: inhibitors; T. brucei PFK, ADP-Glo luminescence; actives 0.17% (n = 330,000); also: nearly all actives have a fitted effect of over 60% in size
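1.25 nM PFK with 0.5 mM F6P and 0.1 mM ATP in 0.1 M TEA pH 8.0, 5 mM MgCl2, incubated 45 min at room temperature; ADP measured by ADP-Glo luminescence; compounds titrated up to 57 uM.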
Pin1 inh = human Pin1 inhibition; Q13526; Pin1 FP peptide displacement, HiFluor488, 10 min; Potency, µM (top dose mostly 115 µM), most hits filed as inhibitors; actives 0.009% (n = 390,000); active = well fitted inhibition curve with a large enough effect in the polarisation, with a control signal flat, not every such curve was filed as active; inconclusive = small, poorly fitted or top-dose-only effect, or effect the other way, or a change in a side signal; inactive = no such curve, though single readings can be large or run the other way; the % refers to the polarisation
PGK inhibitor = T. brucei PGK inhibition | PGK/GAPDH coupled, Kinase-Glo luminescence, 60 min | Potency, µM (titrated, usually from 57.5 µM), usual class: inhibitors | actives 0.043% (n = 380,000) | AID 602233; also: nearly all actives have a fitted effect of over 60% in size
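Recombinant glycosomal PGK reaction used 1,3-bisphosphoglycerate generated in-well by GAPDH (100nM final) in 100mM TEA pH 7.6, 5mM MgCl2, 0.01% Tween-20. After 60 minutes at room temperature, ATP was read by Kinase-Glo Plus luminescence end-point.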
TbPFK ATP = Tb phosphofructokinase inhibition, orthogonal luminescence. shares compounds with Tb PFK inh-1. Tb PFK enzyme, ATP depletion, Kinase-Glo Plus luminescence. Potency, µM (titrated, usually from 57.5 µM). actives 47% (n = 1,100). AID 504636; calls by dose curve; also: nearly all actives have a fitted effect of over 60% in size
Tb PFK inh-2 = T. brucei PFK enzyme inhibition, hit validation. shares compounds with Tb PFK inh-1. purified T. brucei PFK, ADP-Glo luminescence, 45 min. Potency, µM (doses to about 57.5 µM), usual class: inhibitors. actives 41% (n = 1,100). AID 504637; also: nearly all actives have a fitted effect of over 60% in size
Numbers stand for hits; - = inactive; ? = inconclusive; . = no result shown. Unless noted, calls follow the shape of the dose curve; as a rule, active = well fitted curve in the direction sought with a large enough effect; inconclusive = small, poorly fitted or top-dose-only effect, or another doubt; inactive = no such curve, though single readings can be large; an effect the other way counts as inactive or inconclusive.

SMILES	PI5P4Ka inh	PI4K2A inh	Tb PFK inh-1	Pin1 inh	PGK inhibitor	TbPFK ATP	Tb PFK inh-2
COc1cc(O)c2c(=O)c3c(O)ccc(O)c3oc2c1	-	-	?	?	-	?	?
O=C(Nc1cccc(Cl)c1)OC1CN2CCC1CC2 (stereo not drawn)	-	-	-	-	-	.	.
CN1C2CCC(C)(C)C1CC(OC(=O)C(O)(c1cccs1)c1cccs1)C2 (stereo not drawn)	.	-	.	.	.	.	.
C#CC[N+]1(C)[C@@H]2CC(OC(=O)C(CO)c3ccccc3)C[C@H]1C(O)C2 (stereo partly drawn)	-	-	-	-	-	.	.
NCCc1c[nH]c2ccc(F)cc12	.	.	?	.	.	?	?
C[N+]1(C)[C@@H]2CC[C@H]1CC(OC(=O)C(CO)c1ccccc1)C2 (stereo partly drawn)	-	-	-	-	-	.	.
NS(=O)(=O)c1ccc(NC(=S)NCc2cccc(Cl)c2)cc1	-	-	?	-	-	1.5µM	2.4µM
COC(=O)\C(C(C)=O)=C(/C=C/C=C/C=C/N(C)C)N(C)C	-	-	?	?	?	?	?
N=C1SCC(=O)N1c1ncc(Cc2cccc(Cl)c2)s1	-	-	?	-	-	24µM	?
O=C(Cn1cnc2ccccc2c1=O)NCCC(=O)N1CCC2(CC1)OCCO2	-	-	-	-	-	.	.
O=C1CCc2cc(S(=O)(=O)NCCC(=O)N3CCN(c4cccc(Cl)c4)CC3)ccc2N1	.	-	27µM	-	-	17µM	?
O=C1C(I)=CC(=C(c2cc(I)c(O)c(I)c2)c2ccccc2C(=O)O)C=C1I	.	-	.	.	.	.	.
O=C(Cn1ccc2ccccc2c1=O)NCCC(=O)N1CCN(c2cccc(Cl)c2)CC1	.	-	24µM	-	-	?	?
O=C(O)CCCNc1ccc(S(=O)(=O)Nc2ccccc2C(=O)O)cc1C(=O)O	.	-	?	?	.	-	?
COc1ccc2cc1Oc1ccc(cc1)C[C@H]1c3cc(c(OC)cc3CCN1C)Oc1c(OC)c(OC)cc3c1[C@H](C2)N(C)CC3	-	-	-	-	-	.	.
CCCC(C)C1(CC)C(=O)N=C(S)NC1=O (stereo not drawn)	.	-	.	.	.	.	.
NS(=O)(=O)c1ccc(NC(=O)Nc2ccc(Cl)cc2)cc1	-	-	12µM	-	-	6µM	11µM
O=C(Nc1nnc(-c2ccccc2)s1)c1ccccc1O	-	-	?	-	-	-	?
CCOC(=O)c1c(-c2ccc(OC)cc2)csc1/N=C/C1C(=O)CCCC1=O	-	-	?	?	-	-	-
COC(=O)C1=C(c2ccccc2OCc2ccccc2)C[C@@H]2CC[C@H]1N2C(=O)NCCc1ccc(F)cc1	-	-	-	?	-	.	.
CC(Cc1ccc2c(c1)OCO2)NO (stereo not drawn)	.	-	.	.	.	.	.
Cc1nnc(NC(=O)c2cccn(Cc3ccccc3)c2=O)s1	.	-	.	-	-	.	.
O=C(Nc1ccc(Br)cc1)c1cc(Br)cc(Br)c1O	.	-	.	.	.	.	.
Cc1ccc(-c2nnn3c2nc(NCCc2ccc(S(N)(=O)=O)cc2)c2ccccc23)cc1	-	-	?	?	-	?	?
O=c1c2ccccc2nc(/C=C\c2cccc(Br)c2)n1-c1ccc(O)cc1	.	-	.	-	-	.	.
SMILES	PI5P4Ka inh	PI4K2A inh	Tb PFK inh-1	Pin1 inh	PGK inhibitor	TbPFK ATP	Tb PFK inh-2
O=C(Nc1cccc(Cl)c1)c1cccc(N2C(=O)C3CC=CCC3C2=O)c1 (stereo not drawn)	-	-	27µM	-	-	6µM	13µM
Cc1n[nH]c(C)c1Sc1ccccc1[N+](=O)[O-]	-	-	?	-	-	?	?
NS(=O)(=O)c1ccc(NC(=S)Nc2cc(Cl)c(Cl)cc2Cl)cc1	-	-	?	-	-	27µM	?
O=C1N=c2ccccc2=C1c1sc(Nc2ccc(O)cc2)nc1O	-65	-65	?	?	-	-	-
C[C@H]1CC[C@@H]2[C@@H](C)[C@H]3C(C[C@H]4C5CC[C@H]6C[C@@H](O)CC[C@]6(C)C5CC[C@]34C)N2C1 (stereo partly drawn)	.	.	.	-	.	.	.
CS(=O)(=O)N1CC(C(=O)NC2CCCC2)Oc2ccc(Cl)cc21 (stereo not drawn)	.	-	19µM	-	-	9.5µM	24µM
